# Measured values from PubChem BioAssay.
# Active and inactive are the calls of the source. Unless noted, no stated cut-off is given here; in the data, active means inhibition above about 80%; inactive means the rest.
# Key:
# [1] = LFS_MB_P medulloblastoma growth inhibition, cell-based, chromothripsis tumors, cisplatin or BGB combos (AID 1671449); details: LFS_MB_P medulloblastoma cells;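 further: cells exposed for 96 hours; 0% = vehicle DMSO and 100% = killing by high DMSO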
# [2] = HDN33 neuroblastoma growth inhibition, cell-based, chromothripsis tumors, cisplatin or BGB combos (AID 1671450); details: HDN33 neuroblastoma cells, stronger effect = higher value;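 further: cells exposed to compound for four days; 0% = vehicle DMSO and 100% = cell killing by high DMSO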
# [3] = ICB984 medulloblastoma cell growth inhibition, synergistic combos for chromothripsis tumors, cisplatin or BGB combos (AID 1671451; call rule not given here;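 further: cells exposed for 96 hours before readout; 0% = vehicle DMSO and 100% = killing by high DMSO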); details: ICB984 medulloblastoma cells, drug combinations, stronger effect = higher value
# [4] = LFS_MB_1R medulloblastoma cell growth inhibition, synergistic combos for chromothripsis tumors, cisplatin or BGB combos (AID 1671452); details: LFS_MB_1R medulloblastoma cells, stronger effect = higher value;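 further: cells exposed for 96 hours before readout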
# [5] = HTB85 osteosarcoma cell growth inhibition, synergistic combos for chromothripsis tumors, BGB or cisplatin IC20 combos (AID 1671453); details: HTB85 osteosarcoma cells, drug combinations, stronger effect = higher value;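 further: cells exposed for 96 hours before readout; 0% = vehicle DMSO and 100% = high DMSO killing control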
# [6] = CRL2098 osteosarcoma cell growth inhibition, synergistic combos for chromothripsis tumors, BGB or cisplatin IC20 combos (AID 1671454); details: CRL2098 osteosarcoma cells, drug combinations, stronger effect = higher value;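 further: cells exposed for 96 h before readout; 0% = vehicle DMSO and 100% = killing by high DMSO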
# [7] = HD-MB03 medulloblastoma cell growth inhibition, synergistic combos for chromothripsis tumors, BGB or cisplatin IC20 combos (AID 1671455; in the data active means inhibition above about 83%;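 further: 0% = vehicle DMSO and 100% = high DMSO as cytotoxic control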); details: HD-MB03 medulloblastoma cells, stronger effect = higher value
# [8] = UWB1.289 ovarian carcinoma cell growth inhibition, synergistic combos for chromothripsis tumors, BGB or cisplatin combos (AID 1671456); details: UWB1.289 ovarian carcinoma cells, stronger effect = higher value;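 further: cells exposed to compound for four days; 0% = vehicle DMSO and 100% = killing by high DMSO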
# [9] = LFS_MB_2R medulloblastoma cell growth inhibition, synergistic combos for chromothripsis tumors, cisplatin combos (AID 1671457); details: LFS_MB_2R medulloblastoma cells, stronger effect = higher value;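 further: cells exposed to compound for four days before readout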
# [10] = MDA-MB-436 breast carcinoma cell growth inhibition, synergistic combos for chromothripsis tumors, BGB or cisplatin combos (AID 1671458; call rule not given here;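 further: cells exposed for 96 hours; 0% = vehicle DMSO and 100% = killing by high DMSO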); details: MDA-MB-436 breast carcinoma growth inhibition, drug combinations, stronger effect = higher value
# [11] = UWB1.289_BRCA1 ovarian cancer growth, cell-based, BGB or cisplatin combinations (AID 1671459); details: UWB1.289 BRCA1 ovarian carcinoma, drug combinations, stronger effect = higher value
# [12] = human astrocyte viability loss, single and combined drugs, cytotoxicity control for chromothriptic childhood tumor combination screen, cell-based, BGB or cisplatin IC20 combos (AID 1671460); details: Human astrocytes, drug combinations, stronger effect = higher value;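 further: cells exposed to compounds for 96 hours before viability readout; 0% = vehicle and 100% = killing control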
# [13] = growth inhibition of BT084 medulloblastoma cells, cell-based, ICGC_MB145, cisplatin and BGB IC40 combos (AID 1671461); details: drug combinations, stronger effect = higher value;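 further: cells exposed to drugs for 96 hours; 0% = vehicle DMSO and 100% = high DMSO full killing control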
# [14] = growth inhibition of RCMB18 medulloblastoma cells, cell-based, cisplatin and BGB IC40 combos (AID 1671462); details: stronger effect = higher value;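 further: cells exposed to compound for four days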
# [15] = growth inhibition of CRL1545 osteosarcoma cells, cell-based, cisplatin and BGB IC20 combos (AID 1671464); details: stronger effect = higher value;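 further: cells exposed to compound for 96 hours before readout; 0% = vehicle DMSO and 100% = high DMSO killing control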
# [16] = circadian clock period modulators, cell-based, LOPAC library, luminescence reporter (AID 2774; call rule not given here;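 further: values are relative to mean of DMSO wells on each plate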); details: circadian reporter cells, at 7 µM, actives lie on both sides
# [17] = tested on: Hepatitis C virus NS3 helicase; assay: HCV NS3 helicase inhibitors, primary screen, biochemical, fluorescence polarization, LOPAC1280 library (AID 687035; in the data active means inhibition above about 37%); details: Purified HCV NS3 helicase, Cy5-dT15 ssDNA binding fluorescence polarization; stronger effect = higher value; concentration not given here
# [18] = Cy5 fluorescence quenching or enhancement artefacts, artefact control for HCV NS3 helicase inhibitor project, biochemical, LOPAC1280 (AID 687037; call rule not given here); details: Cy5-DNA-NS3h complex fluorescence interference counterscreen
# [19] = at 0.5 µM, stronger effect = higher value
# [20] = measured here: combination with BGB IC20, at 0.005 µM
# [21] = measured here: combination with BGB IC40, at 0.005 µM
# [22] = measured here: combination with BGB IC40, at 0.05 µM
# [23] = measured here: combination with cisplatin, at 0.5 µM, stronger effect = higher value
# [24] = measured here: combination with cisplatin, at 5 µM, stronger effect = higher value
# [25] = measured here: with BGB IC20 combination, at 0.5 µM
# [26] = measured here: with cisplatin IC20 combination, at 0.5 µM
# [27] = measured here: 5 uM single agent, at 5 µM
# [28] = measured here: combination with cisplatin, at 0.5 µM
# [29] = measured here: combination with cisplatin, at 5 µM
# [30] = measured here: with BGB IC20, at 0.5 µM
# [31] = measured here: with BGB IC20, at 5 µM
structure (smiles),measurement,setting,value
CC1(C)C(C(=O)Nc2ccc(S(=O)(=O)c3ccc(NC(=O)C4C(C)(C)C4(C)C)cc3)cc2)C1(C)C,inhibition,[1]; [19],-7.93% (inactive)
same,inhibition,[1]; [20],-18.4%
same,inhibition,[1]; [21],-46.1%
same,inhibition,[1]; [22],-26.3%
same,inhibition,[1]; [23],-30.9%
same,inhibition,[1]; [24],-41.5%
same,inhibition,"[2]; BGB combo, at 5 µM",-17.4%
same,inhibition,[2]; at 0.5 µM,-53.9% (inactive)
same,inhibition,"[2]; cisplatin combo, at 5 µM",-66.6%
same,inhibition,[2]; [25],-56.4%
same,inhibition,[2]; [26],-51.1%
same,inhibition,"[2]; single agent, at 5 µM",-24.6%
same,inhibition,"[3]; BGB IC20 combo, at 0.005 µM",-19.6%
same,inhibition,"[3]; BGB IC40 combo, at 0.005 µM",-21.6%
same,inhibition,"[3]; BGB IC40 combo, at 0.05 µM",0.527%
same,inhibition,[3]; at 0.5 µM,-22.6% (inactive)
same,inhibition,"[3]; cisplatin combo, at 0.05 µM",-4.5%
same,inhibition,"[3]; cisplatin combo, at 0.5 µM",-42.3%
same,inhibition,"[3]; cisplatin combo, at 5 µM",-31.4%
same,inhibition,[3]; [27],-26.8%
same,inhibition,[4]; at 0.5 µM,-36.5% (inactive)
same,inhibition,[4]; [22],-27.2%
same,inhibition,[4]; [28],-46.1%
same,inhibition,[4]; [29],-61.4%
same,inhibition,[5]; at 0.5 µM,-37.5% (inactive)
same,inhibition,[5]; [30],-37%
same,inhibition,[5]; [31],-16.1%
same,inhibition,"[5]; measured here: with cisplatin IC20, at 0.5 µM",-31.9%
same,inhibition,"[5]; measured here: with cisplatin IC20, at 5 µM",-19.7%
same,inhibition,"[5]; single agent, at 5 µM",-8.34%
same,inhibition,[6]; at 0.5 µM,-53.9% (inactive)
same,inhibition,"[6]; measured here: combination with BGB at IC20, at 0.5 µM",-51.4%
same,inhibition,"[6]; measured here: combination with cisplatin at IC20, at 0.5 µM",-77.7%
same,inhibition,[7]; at 0.5 µM,-19.9% (inactive)
same,inhibition,"[7]; measured here: combo with BGB at IC20, at 0.5 µM",-12.1%
same,inhibition,"[7]; measured here: combo with cisplatin at IC20, at 0.5 µM",-33.5%
same,inhibition,[8]; at 0.5 µM,-16.5% (inactive)
same,inhibition,"[8]; measured here: inhibition with BGB combination, at 0.05 µM",-34%
same,inhibition,"[8]; measured here: inhibition with cisplatin combination, at 0.05 µM",-37.9%
same,inhibition,[9]; at 0.5 µM,-14.5% (inactive)
same,inhibition,[9]; [28],-16.8%
same,inhibition,[9]; [29],-6.76%
same,inhibition,[10]; at 0.5 µM,-18.2% (inactive)
same,inhibition,"[10]; measured here: BGB combination, at 0.5 µM",-21%
same,inhibition,"[10]; measured here: BGB combination, at 5 µM",-4.44%
same,inhibition,"[10]; measured here: cisplatin combination, at 0.5 µM",-40.7%
same,inhibition,"[10]; measured here: cisplatin combination, at 5 µM",-26%
same,inhibition,"[11]; BGB combination, concentration series, at 5 µM",2.97%
same,inhibition,[11]; at 0.5 µM,-24.5% (inactive)
same,inhibition,"[11]; cisplatin combination, concentration series, at 5 µM",-16%
same,inhibition,[12]; at 0.5 µM,4.8% (inactive)
same,inhibition,"[12]; measured here: combo with BGB IC20, at 0.5 µM",12.4%
same,inhibition,"[12]; measured here: combo with cisplatin IC20, at 0.5 µM",-16.1%
same,inhibition,[13]; at 0.5 µM,-6.8% (inactive)
same,inhibition,"[13]; cisplatin combination, at 0.5 µM",-4.81%
same,inhibition,"[13]; cisplatin combination, at 5 µM",-82%
same,inhibition,"[13]; measured here: BGB IC40 combination 0.05 uM, at 0.05 µM",-20.9%
same,inhibition,"[13]; single agent, at 5 µM",2.54%
same,inhibition,[14]; at 0.5 µM,-8.5% (inactive)
same,inhibition,"[14]; cisplatin combo, at 5 µM",-42.1%
same,inhibition,"[14]; measured here: BGB IC40 combination, at 0.05 µM",3.16%
same,inhibition,[14]; [28],-23.3%
same,inhibition,"[14]; single agent, at 5 µM",22.7%
same,inhibition,[15]; at 0.5 µM,-34.4% (inactive)
same,inhibition,[15]; [25],-61.8%
same,inhibition,[15]; [26],-22.6%
same,inhibition,"[15]; single agent, at 0.05 µM",-37.3%
same,inhibition,"[15]; single agent, at 5 µM",14.2%
Nc1ncnc2c1ncn2C1OC2COP(O)(=S)O[C@@H]2[C@@H]1O (stereo partly specified),period change,[16],-0.125 h (inactive)
CCN(CC)C(=O)N[C@@H]1C=C2c3cccc4[nH]cc(c34)C[C@H]2N(C)C1,period change,[16],0.415 h (inactive)
COc1cc(C[C@@H](C)N)c(OC)cc1I,period change,[16],-0.225 h (inactive)
NC(Cc1ccc(N(CCCl)CCCl)cc1)C(=O)O (stereo unspecified),period change,[16],0.08 h (inactive)
same,inhibition,[17],-5% (inactive)
same,fluorescence ratio (interference),[18],1 (inactive)
same,inhibition,[1]; [19],-11.1% (inactive)
same,inhibition,[1]; [20],-25.1%
same,inhibition,[1]; [21],-17.8%
same,inhibition,[1]; [22],-29.1%
same,inhibition,[1]; [23],-3.85%
same,inhibition,[1]; [24],7.41%
same,inhibition,"[2]; BGB combo, at 5 µM",28.5%
same,inhibition,[2]; at 0.5 µM,-17.3% (inactive)
same,inhibition,"[2]; cisplatin combo, at 5 µM",18.9%
same,inhibition,[2]; [25],-14.2%
same,inhibition,[2]; [26],-16.2%
same,inhibition,"[2]; single agent, at 5 µM",3.9%
same,inhibition,"[3]; BGB IC20 combo, at 0.005 µM",-15.2%
same,inhibition,"[3]; BGB IC40 combo, at 0.005 µM",-22.4%
same,inhibition,"[3]; BGB IC40 combo, at 0.05 µM",14.2%
same,inhibition,[3]; at 0.5 µM,-37% (inactive)
same,inhibition,"[3]; cisplatin combo, at 0.05 µM",11.8%
same,inhibition,"[3]; cisplatin combo, at 0.5 µM",-52.6%
same,inhibition,"[3]; cisplatin combo, at 5 µM",-29.7%
same,inhibition,[3]; [27],-16.8%
same,inhibition,[4]; at 0.5 µM,-27.3% (inactive)
same,inhibition,[4]; [22],-28.4%
same,inhibition,[4]; [28],-42.9%
same,inhibition,[4]; [29],34.7%
same,inhibition,[5]; at 0.5 µM,5.83% (inactive)
same,inhibition,[5]; [30],1.88%
same,inhibition,[5]; [31],54.4%
